DAX1 inh-1 – inhibits human nuclear receptor DAX1; P51843; HEK293 Gal4-DAX1 luciferase reporter, luminescence; inhibition, % at 6.75 µM; 0.99% of 340,000 active; AID 504766;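 active = inhibition above the mean over all tested compounds plus 3 SD, cut at about 4.2% in these data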;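 note: 0% = DAX1-transfected cells with DMSO and 100% = empty-vector control cells with DMSO; inhibition shows as a rise in luminescence from relieved DAX1 repression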
Target sequence (P51843 207-470 limits assumed): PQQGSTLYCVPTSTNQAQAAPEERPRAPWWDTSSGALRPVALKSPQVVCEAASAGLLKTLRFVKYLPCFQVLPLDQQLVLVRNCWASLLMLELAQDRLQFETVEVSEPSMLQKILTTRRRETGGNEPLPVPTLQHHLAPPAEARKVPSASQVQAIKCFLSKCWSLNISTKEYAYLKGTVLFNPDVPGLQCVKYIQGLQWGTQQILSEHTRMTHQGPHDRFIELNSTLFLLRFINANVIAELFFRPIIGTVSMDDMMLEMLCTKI
ssDAF-12 act – activators of S. stercoralis DAF-12 nuclear receptor; 1% of 370,000 active; activation, % at 6.8 µM; HEK293 ssDAF-12/GRIP1 lit1-tk-luc reporter, luminescence; % of 3 µM dafachronic acid response;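 active = activation above the mean over all tested compounds plus 3 SD, cut at about 0.9% in these data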;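 note: 0% = DMSO-only wells and 100% = 3 µM delta7-dafachronic acid wells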
DAX1 inh-2 – inhibitors of DAX1 repression of SF-1 activated StAR promoter | HEK293T StAR-luciferase reporter, SF-1/DAX-1 repression relief | inhibition, % at 6.8 µM | 1.1% of 370,000 active | AID 652010;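 active = inhibition above the mean over all tested compounds plus 3 SD, cut at about 3.6% in these data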;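 note: 0% = DAX-1 cells with DMSO and 100% = cells lacking DAX-1 with DMSO; higher inhibition means more luminescence from relief of DAX-1 repression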
hgDAF-12 ag – agonists of H. glycines DAF-12 nuclear receptor; 1.8% of 370,000 active; AID 687014; activation, % at 6.8 µM; HEK293 GAL4-hgDAF12 UAS-luciferase reporter, agonist luminescence; normalized to butyrate control;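 active = activation above a cutoff set at the mean of all screened compounds plus 3 SD, cut at about 10% in these data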;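 note: 0% = DMSO wells and 100% = sodium butyrate wells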
hcDAF-12 act – activates DAF-12 receptor from parasite H. contortus. activation, % at 6.8 µM. 1.4% of 370,000 active. HEK293 hcDAF-12 lit1-tk-luc reporter, luminescence; 0% DMSO, 100% Δ7-dafachronic acid. AID 652067;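 active = activation above the mean of all tested compounds plus 3 SD, cut at about 5.5% in these data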;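 note: 100% = response to 3 µM Δ7-dafachronic acid high control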
An asterisk follows results filed as active; · = no result given; ! = a repeat was not active. Hits are enriched below; roughly 4.1% of the tested compounds scored in any of these assays.

SMILES | DAX1 inh-1 | ssDAF-12 act | DAX1 inh-2 | hgDAF-12 ag | hcDAF-12 act
COc1ccc(NC(=O)Nc2nccs2)cc1 | 2 | -1 | 0 | 11* | 1
Cn1cncc1C(=O)c1ccccc1 | 2 | 1.1* | -1 | 0 | 2
O=C(c1ccco1)N1CCN(c2nc3ccsc3c(=O)s2)CC1 | 5.1* | -2 | 1 | 4 | -2
Cc1ccc(C2N=C(N)Nc3nc4ccccc4n32)cc1 (stereo not drawn) | 2 | -1 | 0 | -3 | 0
CCOc1cnc(C(=O)NNC(=O)C(Br)C(C)C)o1 (stereo not drawn) | 7.8* | -1 | -1 | -1 | 2
COc1ccc2nc(NC(=O)c3cc(C)oc3C)sc2c1 | 0 | 0 | 2 | 11* | 1
COC(=O)[C@]12C[C@H](CC(=O)NCc3ccccc3)C(=O)N(Cc3ccccc3)C1=C[C@H](C(C)C)O[C@@H]2C1CC1 | · | -1 | 0 | 0 | 0
Cc1ccc(OCCCN2CCOCC2)c([N+](=O)[O-])c1 | 3 | -1 | 2 | 13* | 5
O=C(Nc1nc(-c2ccc(F)cc2)cs1)C1CCN(C(=O)c2ccc(F)cc2)CC1 | -4 | -2 | -8 | -8 | -4
COc1cccc(C(=O)NCCC2=CCCCC2)c1 | -2 | 0 | 3 | 12* | 4
Cc1ccc2occ(/C=N/NC(=O)[C@@H](N)Cc3ccccc3)c(=O)c2c1 | 5.3* | -1 | 0 | 4 | 0
O=C(COC(=O)C1CC2C=CC1C2)Nc1c(Br)cc([N+](=O)[O-])cc1Br (stereo not drawn) | 0 | -1 | -1 | 1 | 0
COc1ccc(OC)c(S(=O)(=O)Nc2ccc(-c3ccc4nnc(C)n4n3)cc2)c1 | 3 | -1 | 2 | 1 | 4
Nc1c(C(=O)C2CC2)sc2nc(-c3ccccc3)cc(C(F)(F)F)c12 | 0 | -1 | 0 | -1 | 1
Cc1ccc(N(CC(=O)N/N=C/c2cccc(Br)c2)S(C)(=O)=O)cc1 | 0 | 1.4* | 0 | 4 | 4
Cc1cccn2c(=O)c3cc(C(=O)NCCc4ccccc4)sc3nc12 | 1 | 1.0* | 0 | 0 | 5
Cc1cccc(C)c1Nc1nnc(SC/C(O)=C(\C#N)c2nc3ccccc3[nH]2)s1 | 0 | 1 | 0 | 0 | 3
C#CCNC(=O)C[C@@H]1C(=O)N2CCCC3=C2[C@@]1(C(=O)OCC)CCC3 | · | -1 | -1 | -1 | 0
CSc1ccccc1OCc1cc(C(=O)N2CCCC2c2nonc2C)no1 (stereo not drawn) | 1 | 0 | 1 | 13* | 5.9*
CC(=O)c1cccc(NC(=O)c2ccc(OC3CSC3)cc2)c1 | -1 | -2 | 0 | 4 | 1
O=S1(=O)N=C(Nc2nc3c(s2)CCCC3)c2ccccc21 | 1 | 0 | 3 | 11* | 5
COc1ccc(OC)c(NC(=O)/C=C/c2ccccc2[N+](=O)[O-])c1 | -1 | -1 | -1 | -1 | -1
O=C(COC(=O)c1nc(Cl)ccc1Cl)Nc1ccc(Cl)cn1 | 1 | 1.0* | 0 | 0 | 5.7*
O=C(Cn1cnc2ccccc2c1=O)N1CCN(C(=O)C2CCCO2)CC1 (stereo not drawn) | · | -1 | 1 | 3 | 0
CCOC(=O)C1CCCN(CCC(=O)Nc2ccc(C)cc2)C1 (stereo not drawn) | 1 | -1 | -1 | -1 | -1
SMILES | DAX1 inh-1 | ssDAF-12 act | DAX1 inh-2 | hgDAF-12 ag | hcDAF-12 act
CSc1nc2ccc(S(=O)(=O)N3CCOCC3)cc2s1 | 1 | -1 | 0 | 0 | 5.8*
O=[N+]([O-])c1cc(C=NN2CCN(Cc3ccccc3Cl)CC2)ccc1Cl | · | 0 | -2 | 2 | 1
O=C(Cc1ccccc1)Nc1ccc2c(c1)CCC2 | 2 | -1 | 1 | 9 | 1
COc1ccc(-c2cc3ccccc3oc2=O)cc1 | 2 | 0 | 2 | 13* | 5
O=C(Nc1ccccn1)c1ccc([N+](=O)[O-])cc1Cl | 1 | 0 | -1 | 0 | -1
O=C(CCC(=O)N1CCOCC1)c1ccc(F)cc1 | 1 | -1 | 1 | 3 | 3
C/C(=N/NC(=O)CCCOc1ccc(Cl)cc1Cl)c1ccc(C)o1 | 0 | 1.1* | -1 | 0 | -1
COc1cccc(OC)c1C(=O)NNC(=O)c1cccc(COc2ccc3c(c2)CCC3)c1 | -4 | -1 | 2 | 12* | 2
O=C(Nc1ccccc1)Nc1cccn(Cc2c(F)cccc2Cl)c1=O | -1 | -2 | 2 | 11* | -1
CC(C)(C)NC(=O)C(c1ccc(O)cc1)N(Cc1ccc2c(c1)OCO2)C(=O)CCl (stereo not drawn) | 4 | -1 | 1 | 1 | 5
Clc1cc(Cl)cc(CN2CCN(c3ncc(Cc4ccccc4)cn3)CC2)c1 | · | -1 | 0 | -2 | -1
COc1cccc(NC(=O)CN(C)C(=O)c2cc(S(=O)(=O)N3CCCCC3)ccc2Cl)c1 | 0 | 0 | 4.2* | -2 | -2
CCN(CC)c1ccc(NC(=O)c2cncc(Br)c2)cc1 | 1 | -1 | 2 | 13* | 1
Cc1cc(N2CCN(C(=O)OC(C)(C)C)C[C@@H]2C)ccc1N1C[C@@H](C)O[C@@H](C)C1 | · | -1 | -2 | 2 | 0
O=C(NCc1ccccc1)C(c1ccc(-c2ccccc2)cc1)n1c(=O)c(-c2ccco2)nc2ccccc21 (stereo not drawn) | · | 1.3* | 0 | 2 | 2
Cc1sc2ncnc(N/N=C/c3cccc(O)c3)c2c1C | 3 | 0 | 2 | 8 | 5.6*
O=C(Nc1ccc(Br)cc1)c1cnc[nH]1 | 3 | 0 | 0 | 11* | 6.5*
Cc1[nH]nc2c1C(c1ccc(F)cc1)N(c1ccccc1)C2=O (stereo not drawn) | · | -1 | 1 | -1 | -1
CC(=O)N1CCN(c2ccc(N3CCN(C(C)=O)[C@H](C)C3)c(C)c2)[C@H](C)C1 | · | -1 | -4 | -4 | -3
COc1ccc2[nH]c3c(c2c1)CCN1C(=O)N([C@@H](C)C(=O)NCC2CCCO2)C(=O)[C@]31C (stereo partly drawn) | 5.7* | -1 | 0 | 6 | 2
CCNC(=O)N(C)[C@H]1C[C@H]2c3[nH]c4c(-c5cccc(C)c5)cccc4c3CCN2C(=O)[C@H]1[C@H](C)O | · | -1 | -1 | -1 | -2
CCN(CC)S(=O)(=O)c1ccc(-c2nnc(SCC(N)=O)n2CC)cc1 | 1 | -1 | 0 | 1 | 2
CCCCNC(=O)C(NC(=O)c1ccc(C(F)(F)F)cc1)C(=O)c1ccccc1 (stereo not drawn) | · | 2.4* | 0 | 1 | 0
Cc1c(/C=N\NC(=O)c2ccc(F)cc2)cnn1C | -1 | -1 | 0 | 0 | 0
CN1C(=O)C(O)(CC(=O)c2ccccc2O)c2cc(Br)ccc21 (stereo not drawn) | 4.4* | 0 | -1 | -1 | 3
SMILES | DAX1 inh-1 | ssDAF-12 act | DAX1 inh-2 | hgDAF-12 ag | hcDAF-12 act
O=C(Nc1cccc(-c2cnc3ccccc3n2)c1)c1ccccc1 | 0 | -1 | 0 | 2 | 0
Nc1ccc(C(=O)O)c(O)c1 | -1 | -1 | 0 | 11*! | -1
Cn1c(N)c(C(=O)Nc2ccccc2)c(=O)[nH]c1=O | · | -1 | 1 | -1 | -2
O=C(N/N=C/c1ccc(OC(=O)c2ccccc2Cl)cc1)c1ccccn1 | 1 | · | · | · | ·
O=C(O/N=C1/CCCc2occc21)c1ccccc1 | 0 | 0 | 0 | 0 | -1
O=C(CCS(=O)(=O)c1ccccc1)N(CCCN1CCOCC1)c1nc2c(F)cccc2s1 | -1 | -1 | 1 | 2 | 1

Assay outcomes (PubChem)
